{"source": "paper PMC11995724", "about": "“Antibiotic target discovery by integrated phenotypic and activity-based profiling of electrophilic fragments” (Cell chemical biology, 2025)", "note": "In all, about 3,200 compounds went through this assay and about 75 (2%) showed an effect of 50% or more. This is one part of a sample in which strong results are shown more often than they occur."}
{"system": "T1, S. aureus MSSA476", "T1 construct": "MSSA476", "design": "species or system S. aureus MSSA476 (TSB) or V. cholerae SAD30 (LB); 384-well bacterial growth screen at 25 uM, OD600 relative to DMSO control", "details": "relative growth, OD600, TSB; 25 µM; inhibitor", "units": {"% of control remaining": "%"}}
{"molecule": "CCC(NC(=O)CCl)c1c(C)noc1C", "note": "(stereo not shown) [7-D03, 2-chloro-N-[1-(3,5-dimethyl-1,2-oxazol-4-yl)propyl]acetamide]", "% of control remaining": 95.4474}
{"molecule": "O=C1CCCc2cc(C(=O)CCl)ccc2N1", "note": "[10-M20, 7-(2-chloroacetyl)-2,3,4,5-tetrahydro-1H-1-benzazepin-2-one]", "% of control remaining": 137.5}
{"molecule": "O=C(CCl)N1c2ccccc2Sc2ccc(Cl)cc21", "note": "[4-N07, 2-chloro-1-(2-chloro-10H-phenothiazin-10-yl)ethan-1-one]", "% of control remaining": 3.049}
{"molecule": "N#CC(=Cc1cccc(Cl)c1Cl)C(=O)NCc1ccccc1", "note": "[8-L04, N-benzyl-2-cyano-3-(2,3-dichlorophenyl)prop-2-enamide]", "% of control remaining": -0.332}
{"molecule": "Cn1cc(C(=O)CCl)nn1", "note": "[10-M19, 2-chloro-1-(1-methyl-1H-1,2,3-triazol-4-yl)ethan-1-one]", "% of control remaining": 87.5}
{"molecule": "CCc1cnc(N2CCN(C(=O)C(C)Cl)CC2)s1", "note": "(stereo not shown) [7-C20, 2-chloro-1-[4-(5-ethyl-1,3-thiazol-2-yl)piperazin-1-yl]propan-1-one]", "% of control remaining": 99.2151}
{"molecule": "COc1ccc(N2C(=O)C=CC2=O)c(OC)c1", "note": "[10-J15, 1-(2,4-dimethoxyphenyl)-2,5-dihydro-1H-pyrrole-2,5-dione]", "% of control remaining": 121.875}
{"molecule": "O=C1C=CC(=O)N1CCc1ccc(F)cc1", "note": "[10-C21, 1-[2-(4-fluorophenyl)ethyl]-2,5-dihydro-1H-pyrrole-2,5-dione]", "% of control remaining": 70.9375}
{"molecule": "O=C(CCl)c1cn(-c2cccc(C(F)(F)F)c2)nn1", "note": "[10-C09, 2-chloro-1-{1-[3-(trifluoromethyl)phenyl]-1H-1,2,3-triazol-4-yl}ethan-1-one]", "% of control remaining": -0.3125}
{"molecule": "C=CC(=O)N(C)CC(=O)Nc1ccc(N2C[C@@H](C)O[C@@H](C)C2)cc1", "note": "[3-H08, N-[({4-[(2R,6S)-2,6-dimethylmorpholin-4-yl]phenyl}carbamoyl)methyl]-N-methylprop-2-enamide]", "% of control remaining": 117.719}
{"molecule": "Cc1cc(C(=O)CCl)c(C)n1-c1ccc(OC(F)(F)F)cc1", "note": "[10-G04, 2-chloro-1-{2,5-dimethyl-1-[4-(trifluoromethoxy)phenyl]-1H-pyrrol-3-yl}ethan-1-one]", "% of control remaining": 115.313}
{"molecule": "CSc1ccc(C(=O)CCl)cc1", "note": "[10-E07, 2-chloro-1-[4-(methylsulfanyl)phenyl]ethan-1-one]", "% of control remaining": 2.1875}
{"molecule": "CCS(=O)(=O)N1CCc2cc(C(=O)CCl)ccc21", "note": "[10-E18, 2-chloro-1-[1-(ethanesulfonyl)-2,3-dihydro-1H-indol-5-yl]ethan-1-one]", "% of control remaining": 0.3125}
{"molecule": "C=CC(=O)N1CCC(C(=O)Nc2cccc(NC(=O)C(C)C)c2)CC1", "note": "[3-F05, N-[3-(2-methylpropanamido)phenyl]-1-(prop-2-enoyl)piperidine-4-carboxamide]", "% of control remaining": 95.0805}
{"molecule": "COc1ccccc1N1C(=O)C=CC1=O", "note": "[10-O10, 1-(2-methoxyphenyl)-2,5-dihydro-1H-pyrrole-2,5-dione]", "% of control remaining": 118.438}
{"molecule": "O=C1C=CC(=O)N1CCc1ccccc1F", "note": "[10-G03, 1-[2-(2-fluorophenyl)ethyl]-2,5-dihydro-1H-pyrrole-2,5-dione]", "% of control remaining": 4.375}
{"molecule": "CSc1cccc(-n2c(C)cc(C(=O)CCl)c2C)c1", "note": "[10-J16, 2-chloro-1-{2,5-dimethyl-1-[3-(methylsulfanyl)phenyl]-1H-pyrrol-3-yl}ethan-1-one]", "% of control remaining": 12.8125}
{"molecule": "COc1ccc(CNC(=O)CCl)cc1OC", "note": "[5-O11, 2-chloro-N-[(3,4-dimethoxyphenyl)methyl]acetamide]", "% of control remaining": 81.6029}
{"molecule": "Cc1cc(C(=O)CCl)c(F)cc1F", "note": "[10-O03, 2-chloro-1-(2,4-difluoro-5-methylphenyl)ethan-1-one]", "% of control remaining": 143.438}
{"molecule": "O=C(CCl)c1c(-c2ccccc2)[nH]c2ccccc12", "note": "[10-E05, 2-chloro-1-(2-phenyl-1H-indol-3-yl)ethan-1-one]", "% of control remaining": 159.063}
{"molecule": "CN1C(=O)Cc2cc(C(=O)CCl)ccc21", "note": "[10-G07, 5-(2-chloroacetyl)-1-methyl-2,3-dihydro-1H-indol-2-one]", "% of control remaining": 132.813}
{"molecule": "CCCCNC(=O)C(C#N)=Cc1c(Cl)cccc1Cl", "note": "[9-J11, N-butyl-2-cyano-3-(2,6-dichlorophenyl)prop-2-enamide]", "% of control remaining": 79.4007}
{"molecule": "NC(=O)COc1ccc(C(=O)CCl)cc1", "note": "[10-M07, 2-[4-(2-chloroacetyl)phenoxy]acetamide]", "% of control remaining": 111.563}
{"molecule": "Cc1ccc(C=C(C#N)C(=O)NC2CCCCC2)cc1C", "note": "[8-G10, 2-cyano-N-cyclohexyl-3-(3,4-dimethylphenyl)prop-2-enamide]", "% of control remaining": 108.216}
{"molecule": "O=C1C=CC(=O)N1c1ccccc1Sc1ccccc1", "note": "[10-K12, 1-[2-(phenylsulfanyl)phenyl]-2,5-dihydro-1H-pyrrole-2,5-dione]", "% of control remaining": 129.063}
{"molecule": "O=CN1CCc2cc(C(=O)CCl)ccc21", "note": "[10-K20, 5-(2-chloroacetyl)-2,3-dihydro-1H-indole-1-carbaldehyde]", "% of control remaining": 102.813}
{"molecule": "Cc1cccc(CC(=O)CCl)c1", "note": "[10-I19, 1-chloro-3-(3-methylphenyl)propan-2-one]", "% of control remaining": 130.938}
{"molecule": "N#CC(=Cc1ccccc1Cl)C(=O)NCc1ccccc1", "note": "[9-F13, N-benzyl-3-(2-chlorophenyl)-2-cyanoprop-2-enamide]", "% of control remaining": 78.2022}
{"molecule": "Cc1cc(C(=O)CCl)c(C)n1C(C)c1ccccc1", "note": "(stereo not shown) [10-P17, 2-chloro-1-[2,5-dimethyl-1-(1-phenylethyl)-1H-pyrrol-3-yl]ethan-1-one]", "% of control remaining": 101.563}
{"molecule": "C=CC(=O)N(C)CC(=O)N1CCC2(CC1)CC2c1nnc(C(C)C)o1", "note": "(stereo not shown) [2-N22, N-methyl-N-(2-oxo-2-{1-[5-(propan-2-yl)-1,3,4-oxadiazol-2-yl]-6-azaspiro[2.5]octan-6-yl}ethyl)prop-2-enamide]", "% of control remaining": 98.8686}
{"molecule": "O=C(CCl)Nc1ccc(Oc2ccccc2)cc1", "note": "[4-J09, 2-chloro-N-(4-phenoxyphenyl)acetamide]", "% of control remaining": 73.5588}
{"molecule": "CCN(CC(=O)NC1CCS(=O)(=O)C1)C(=O)CCl", "note": "(stereo not drawn) [4-I19, 2-chloro-N-{[(1,1-dioxo-1lambda6-thiolan-3-yl)carbamoyl]methyl}-N-ethylacetamide]", "% of control remaining": 127.68}
{"molecule": "CC(Cl)C(=O)NCCc1nnc2n1CCCCC2", "note": "(stereo not shown) [7-D09, 2-chloro-N-(2-{5H,6H,7H,8H,9H-[1,2,4]triazolo[4,3-a]azepin-3-yl}ethyl)propanamide]", "% of control remaining": 92.3077}
{"molecule": "COc1ccc(C2=NN(C(=O)CCl)C(c3cccc(F)c3)C2)cc1", "note": "(stereo not shown) [6-P04, 2-chloro-1-[5-(3-fluorophenyl)-3-(4-methoxyphenyl)-4,5-dihydro-1H-pyrazol-1-yl]ethan-1-one]", "% of control remaining": 145.463}
{"molecule": "O=C1C=CC(=O)N1c1ccc(SC(F)F)cc1", "note": "[10-A18, 1-{4-[(difluoromethyl)sulfanyl]phenyl}-2,5-dihydro-1H-pyrrole-2,5-dione]", "% of control remaining": 29.6875}
{"molecule": "CC(Cl)C(=O)N1CCn2c(nn(CC(=O)N(C)C)c2=O)C1", "note": "(stereo not drawn) [7-K17, 2-[7-(2-chloropropanoyl)-3-oxo-2H,3H,5H,6H,7H,8H-[1,2,4]triazolo[4,3-a]pyrazin-2-yl]-N,N-dimethylacetamide]", "% of control remaining": 89.4819}
{"molecule": "O=C(CCl)NC1CC(=O)N(c2cccc(C(F)(F)F)c2)C1", "note": "(stereo not shown) [5-E09, 2-chloro-N-{5-oxo-1-[3-(trifluoromethyl)phenyl]pyrrolidin-3-yl}acetamide]", "% of control remaining": 113.661}
{"molecule": "COc1cc(NC(=O)C(C)Cl)cc(OC)c1", "note": "(stereo not shown) [4-I04, 2-chloro-N-(3,5-dimethoxyphenyl)propanamide]", "% of control remaining": 105.574}
{"molecule": "O=C(CCl)c1cc2c3c(c1)CC(=O)N3CCC2", "note": "[10-G16, 6-(2-chloroacetyl)-1-azatricyclo[6.3.1.0,4,12]dodeca-4(12),5,7-trien-2-one]", "% of control remaining": 130.938}
{"molecule": "COCC(NC(=O)C(C)Cl)c1ccccn1", "note": "(stereo not shown) [6-B13, 2-chloro-N-[2-methoxy-1-(pyridin-2-yl)ethyl]propanamide]", "% of control remaining": 95.6098}
{"molecule": "C=CC(=O)N(CC)CC(=O)N1CCCC(F)(F)C1", "note": "[2-G14, N-[2-(3,3-difluoropiperidin-1-yl)-2-oxoethyl]-N-ethylprop-2-enamide]", "% of control remaining": 112.446}
{"molecule": "CC(=O)c1ccccc1NC(=O)C(C)Cl", "note": "(stereo not shown) [5-O19, N-(2-acetylphenyl)-2-chloropropanamide]", "% of control remaining": 103.825}
{"molecule": "O=C(CCl)Nc1cc(-n2cnnn2)ccc1Cl", "note": "[6-A05, 2-chloro-N-[2-chloro-5-(1H-1,2,3,4-tetrazol-1-yl)phenyl]acetamide]", "% of control remaining": 78.1951}
{"molecule": "C=CC(=O)NCc1oc(CC)nc1C", "note": "[3-P15, N-[(2-ethyl-4-methyl-1,3-oxazol-5-yl)methyl]prop-2-enamide]", "% of control remaining": 86.7218}
{"molecule": "O=C(CCl)N1N=C(c2cccs2)CC1c1cccc(O)c1", "note": "(stereo not shown) [6-L04, 2-chloro-1-[5-(3-hydroxyphenyl)-3-(thiophen-2-yl)-4,5-dihydro-1H-pyrazol-1-yl]ethan-1-one]", "% of control remaining": 3.7561}
{"molecule": "CCOc1ccc(C(=O)C(C)Cl)cc1", "note": "(stereo not shown) [10-G06, 2-chloro-1-(4-ethoxyphenyl)propan-1-one]", "% of control remaining": 80.3125}
{"molecule": "C=CC(=O)N1CCC(Cn2nc(C)cc2C)CC1", "note": "[2-C17, 1-{4-[(3,5-dimethyl-1H-pyrazol-1-yl)methyl]piperidin-1-yl}prop-2-en-1-one]", "% of control remaining": 100.957}
{"molecule": "CC(NC(=O)CCl)C(=O)Nc1ccc(Cl)cc1", "note": "(stereo not shown) [5-G11, 2-(2-chloroacetamido)-N-(4-chlorophenyl)propanamide]", "% of control remaining": 83.4244}
{"molecule": "CC(C)N(c1ccccc1)c1ccc(NC(=O)CCl)cc1", "note": "[6-I17, 2-chloro-N-{4-[phenyl(propan-2-yl)amino]phenyl}acetamide]", "% of control remaining": 116.78}
{"molecule": "Cc1cc(C)cc(-n2c(C)cc(C(=O)CCl)c2C)c1", "note": "[10-E04, 2-chloro-1-[1-(3,5-dimethylphenyl)-2,5-dimethyl-1H-pyrrol-3-yl]ethan-1-one]", "% of control remaining": 128.438}
{"molecule": "CC(Cl)C(=O)NCc1nn(-c2ccccc2)c2c1CCC2", "note": "(stereo not shown) [7-P05, 2-chloro-N-({1-phenyl-1H,4H,5H,6H-cyclopenta[c]pyrazol-3-yl}methyl)propanamide]", "% of control remaining": 91.9937}
{"molecule": "O=C1C=CC(=O)N1c1cc(C(F)(F)F)ccc1Cl", "note": "[10-G09, 1-[2-chloro-5-(trifluoromethyl)phenyl]-2,5-dihydro-1H-pyrrole-2,5-dione]", "% of control remaining": 133.75}
